The text below walks through data of PubChem BioAssay (NCI).

Where “and” joins values, the source holds several entries; their conditions need not be identical. Equal values may be shown once. The panel holds about 79,000 compounds, 15% with a hit somewhere; the sample as a whole holds those more often. Some structures have more than one record in an assay (separate samples or runs), and their calls can disagree. Calls of active or inactive are those of the source. Rule as the data show it: active = growth inhibition above about 70%; inactive = the rest.

The nature of experiment [1]: NCI Yeast Anticancer Drug Screen. Data for the rad50 strain (AID 155).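 Also: 0% = growth of vehicle-only cultures of the same strain.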 To be noted: S. cerevisiae rad50 strain growth inhibition, stronger effect = higher value. The gist of the method: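 Relative growth inhibition (compound vs vehicle) was measured in yeast with a defined repair-gene alteration.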
Experiment [2] can be described thus: NCI Yeast Anticancer Drug Screen. Data for the mec2-1 strain (AID 157). To be noted: S. cerevisiae mec2-1 strain, stronger effect = higher value. In short, it runs like this:
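Compounds were applied to mec2-1 yeast cells. Their growth was then compared with that of vehicle-treated cultures to give growth inhibition.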

A short description of experiment [3]: NCI Yeast Anticancer Drug Screen. Data for the sgs1 mgt1 strain (AID 161).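 Also: 0% = growth of cultures given vehicle only.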 To be noted: S. cerevisiae sgs1 mgt1 strain, stronger effect = higher value. In short, it runs like this:
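Yeast cells carrying a defined DNA-repair defect were exposed to test compounds. Growth inhibition was measured relative to vehicle-treated controls.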

A short description of experiment [4]: NCI Yeast Anticancer Drug Screen. Data for the cln2 rad14 strain (AID 165).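 Also: 0% = growth equal to vehicle treated cultures.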 To be noted: S. cerevisiae cln2 rad14 strain, stronger effect = higher value. The gist of the method: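 Strain: cln2 rad14 yeast, altered in cell cycle control and DNA damage repair. Read-out: growth inhibition vs vehicle.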
The nature of experiment [5]: NCI Yeast Anticancer Drug Screen. Data for the bub3 strain (AID 167). The settings on record: S. cerevisiae bub3 mutant strain, stronger effect = higher value. The gist of the method: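 Screening used yeast with an engineered genetic alteration affecting cell cycle control. Compound-exposed cultures were compared with vehicle cultures, and reduced growth was taken as inhibition.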

Experiment [6] can be described thus: NCI Yeast Anticancer Drug Screen. Data for the wt2 strain (AID 169).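 Also: 0% = growth of vehicle-treated yeast cultures.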 To be noted: S. cerevisiae wt2 strain growth inhibition, stronger effect = higher value. In short, it runs like this:
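Growth of compound-treated yeast is measured and expressed as inhibition relative to vehicle-only controls.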

The nature of experiment [7]: NCI Yeast Anticancer Drug Screen. Data for the mlh1 rad18 strain (AID 175). To be noted: S. cerevisiae mlh1 rad18 strain growth inhibition, stronger effect = higher value. In short, it runs like this:
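A repair-deficient yeast strain is exposed to test compound, and growth is scored relative to vehicle-treated controls.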

[8] abbreviates: at 5.0 µM (retest, dose inferred, filed as 0.5).
Where [9] appears, read: at 50.0 µM (retest, dose inferred, filed as 5.0).

Consider `COc1nc(N)c(NC2OCC(O)C(O)C2O)c(=O)n1C` (centres undefined), for which the growth inhibition in experiment [1] (at 50.0 µM) is -32.8% (inactive) [middle of 5 runs].

On to `CCO/C=C1\SC(=S)N(c2cccc(O)c2)C1=O`, for which the growth inhibition in experiment [1] (setting [8]) was 57% (inactive); in experiment [1] (setting [9]), 100% (active); in experiment [1] (at 50.0 µM), 28.4% (inactive); in experiment [2] (setting [8]), 74% (active); in experiment [2] (setting [9]), 100% (active); in experiment [2] (at 50.0 µM), 15.3% (inactive). Also, the growth inhibition in experiment [3] (setting [8]) was 13% (inactive); in experiment [3] (setting [9]) it was 90% (active); in experiment [3] (at 50.0 µM), 40.4% (inactive); in experiment [4] (setting [8]) it was 29% (inactive); in experiment [4] (setting [9]), 72% (active); in experiment [4] (at 50.0 µM), -2.6% (inactive). In addition, the growth inhibition is 6% (inactive) in experiment [5] (setting [8]); 91% (active) in experiment [5] (setting [9]); 40.2% (inactive) in experiment [5] (at 50.0 µM); -13% (inactive) in experiment [6] (at 1.2 µM); -13% (inactive) in experiment [6] (at 3.7 µM); -13% (inactive) in experiment [6] (at 11.0 µM). For the same compound, the growth inhibition is 22% (inactive) in experiment [6] (at 33.0 µM); 96% (active) in experiment [6] (at 100.0 µM); 54% (inactive) in experiment [7] (setting [8]); 100% (active) in experiment [7] (setting [9]); 70.3% (active) in experiment [7] (at 50.0 µM).

As for `CC(C)(C)OC(=O)NCCc1cccc2c1oc1c(CCC(=O)O)cccc12`, the growth inhibition in experiment [1] (setting [8]) was -14% (inactive); in experiment [1] (setting [9]), 76% (active); in experiment [1] (at 50.0 µM) it was 89.6% (active); in experiment [2] (setting [8]), -1% (inactive); in experiment [2] (setting [9]) it was 95% (active); in experiment [2] (at 50.0 µM), 78.4% (active). For the same compound, the growth inhibition is 3% (inactive) in experiment [3] (setting [8]); 53% (inactive) in experiment [3] (setting [9]); 68.7% (inactive) in experiment [3] (at 50.0 µM); -16% (inactive) in experiment [4] (setting [8]); 99% (active) in experiment [4] (setting [9]); 87% (active) in experiment [4] (at 50.0 µM). In addition, the growth inhibition was -20% (inactive) in experiment [5] (setting [8]), 88% (active) in experiment [5] (setting [9]) and 79.6% (active) in experiment [5] (at 50.0 µM).

Consider `Cc1nc2cc(Cl)ccc2n1-c1ccccc1`, for which the growth inhibition in experiment [1] (setting [8]) was 39% (inactive); in experiment [1] (setting [9]) it was 92% (active); in experiment [1] (at 50.0 µM), 66.9% (inactive); in experiment [2] (setting [8]) it was 38% (inactive); in experiment [2] (setting [9]) it was 98% (active); in experiment [2] (at 50.0 µM), 17% (inactive). For the same compound, the growth inhibition is -7% (inactive) in experiment [3] (setting [8]); 94% (active) in experiment [3] (setting [9]); 77.2% (active) in experiment [3] (at 50.0 µM); 32% (inactive) in experiment [4] (setting [8]); 99% (active) in experiment [4] (setting [9]); 44% (inactive) in experiment [4] (at 50.0 µM). The growth inhibition in experiment [5] (setting [8]) is 4% (inactive); in experiment [5] (setting [9]), 97% (active); in experiment [5] (at 50.0 µM), 76.5% (active); in experiment [6] (at 1.2 µM) it was 7% (inactive); in experiment [6] (at 3.7 µM), 11% (inactive); in experiment [6] (at 11.0 µM) it was 9% (inactive). Besides, the growth inhibition in experiment [6] (at 33.0 µM) is 37% (inactive); in experiment [6] (at 100.0 µM), 96% (active); in experiment [7] (setting [8]), 36% (inactive); in experiment [7] (setting [9]) it was 85% (active); in experiment [7] (at 50.0 µM), 60.2% (inactive).

With `C[n+]1c2cc(N)ccc2cc2ccc(N)cc21`, the growth inhibition was 55% (inactive) and 100% (active) in experiment [1] (setting [8]); 98% (active) and 99% (active) in experiment [1] (setting [9]); 97.4% (active) and 75.2% (active) in experiment [1] (at 50.0 µM); 11% (inactive) and 100% (active) in experiment [2] (setting [8]); 99% (active) and 100% (active) in experiment [2] (setting [9]); 75.3% (active) and 79% (active) in experiment [2] (at 50.0 µM). For the same compound, the growth inhibition in experiment [3] (setting [8]) was 3% (inactive) and -17% (inactive); in experiment [3] (setting [9]) it was 97% (active) and 44% (inactive); in experiment [3] (at 50.0 µM), 67.9% (inactive) and 78.2% (active); in experiment [4] (setting [8]), 10% (inactive) and 35% (inactive); in experiment [4] (setting [9]), 97% (active) and 64% (inactive); in experiment [4] (at 50.0 µM) it was 53.9% (inactive) and 39.6% (inactive). The growth inhibition is -1% (inactive) and -18% (inactive) in experiment [5] (setting [8]); 99% (active) and 88% (active) in experiment [5] (setting [9]); 86.5% (active) and 81.6% (active) in experiment [5] (at 50.0 µM); -6% (inactive) in experiment [6] (at 1.2 µM); -12% (inactive) in experiment [6] (at 3.7 µM); 4% (inactive) in experiment [6] (at 11.0 µM). Further, the growth inhibition in experiment [6] (at 33.0 µM) is 25% (inactive); in experiment [6] (at 100.0 µM), 84% (active); in experiment [7] (setting [8]), 28% (inactive) and 100% (active); in experiment [7] (setting [9]), 97% (active) and 100% (active); in experiment [7] (at 50.0 µM) it was 91.3% (active) and 83.5% (active).

For the compound `Cc1ccc(CC(=O)c2c(C)[nH]c3ccccc23)cc1C`, the growth inhibition in experiment [1] (setting [8]) is 10% (inactive); in experiment [1] (setting [9]) it was 11% (inactive); in experiment [1] (at 50.0 µM), 95.7% (active); in experiment [2] (setting [8]), 7% (inactive); in experiment [2] (setting [9]), 24% (inactive); in experiment [2] (at 50.0 µM), 96.2% (active). The growth inhibition in experiment [3] (setting [8]) is 11% (inactive); in experiment [3] (setting [9]) it was 11% (inactive); in experiment [3] (at 50.0 µM), 98.5% (active); in experiment [4] (setting [8]), 40% (inactive); in experiment [4] (setting [9]), 44% (inactive); in experiment [4] (at 50.0 µM), 93.5% (active). The growth inhibition in experiment [5] (setting [8]) is 0% (inactive); in experiment [5] (setting [9]), 4% (inactive); in experiment [5] (at 50.0 µM), 92.5% (active).

Consider `COc1ccc(/C=C/C(=O)CCN2CCN(CCC(=O)/C=C/c3ccc(OC)cc3)CC2)cc1`, for which the growth inhibition in experiment [1] (setting [8]) is 16% (inactive); in experiment [1] (setting [9]), 99% (active); in experiment [1] (at 50.0 µM), 81.7% (active); in experiment [2] (setting [8]), -15% (inactive); in experiment [2] (setting [9]), 99% (active); in experiment [2] (at 50.0 µM) it was 90.7% (active). The growth inhibition is -4% (inactive) in experiment [3] (setting [8]); 99% (active) in experiment [3] (setting [9]); 90.2% (active) in experiment [3] (at 50.0 µM); -20% (inactive) in experiment [4] (setting [8]); 99% (active) in experiment [4] (setting [9]); 29.9% (inactive) in experiment [4] (at 50.0 µM). Further, the values for the growth inhibition in experiment [5] (setting [8]), in experiment [5] (setting [9]) and in experiment [5] (at 50.0 µM) were -59% (inactive), 99% (active) and 87% (active), respectively.

For `CCN(CC)c1ccc(C(=C2C=CC(=[N+](CC)CC)C=C2)c2ccc(N(CC)CC)cc2)cc1`, the growth inhibition was 97% (active) in experiment [1] (setting [8]); 91% (active) in experiment [1] (setting [9]); 67.5% (inactive) in experiment [1] (at 50.0 µM); 98% (active) in experiment [2] (setting [8]); 92% (active) in experiment [2] (setting [9]); 73% (active) in experiment [2] (at 50.0 µM). The growth inhibition in experiment [3] (setting [8]) is 98% (active); in experiment [3] (setting [9]), 92% (active); in experiment [3] (at 50.0 µM), 77.5% (active); in experiment [4] (setting [8]), 97% (active); in experiment [4] (setting [9]) it was 91% (active); in experiment [4] (at 50.0 µM) it was 76% (active). The growth inhibition in experiment [5] (setting [8]) was 98% (active); in experiment [5] (setting [9]), 90% (active); in experiment [5] (at 50.0 µM), 74.6% (active); in experiment [7] (setting [8]), 97% (active); in experiment [7] (setting [9]), 90% (active).

Consider `C=C1CC2(CC(c3ccccc3C)OC(c3ccccc3C)C2)OC1=O` (centres undefined), for which the growth inhibition in experiment [1] (setting [8]) was 54% (inactive); in experiment [1] (setting [9]) it was 85% (active); in experiment [1] (at 50.0 µM), 77.7% (active); in experiment [2] (setting [8]), 53% (inactive); in experiment [2] (setting [9]), 94% (active); in experiment [2] (at 50.0 µM), 83.7% (active). Also, the growth inhibition was 76% (active) in experiment [3] (setting [8]); 83% (active) in experiment [3] (setting [9]); 84.1% (active) in experiment [3] (at 50.0 µM); 83% (active) in experiment [4] (setting [8]); 91% (active) in experiment [4] (setting [9]); 84% (active) in experiment [4] (at 50.0 µM). Also, the growth inhibition in experiment [5] (setting [8]) is 74% (active); in experiment [5] (setting [9]), 87% (active); in experiment [5] (at 50.0 µM), 78.4% (active); in experiment [7] (setting [8]) it was 80% (active); in experiment [7] (setting [9]), 90% (active).
